L3MBTL1 inh – blocks human L3MBTL1 | Q9Y468 | AlphaScreen L3MBTL1–H3K9me1 peptide binding | Potency, µM (top dose mostly 57.1 µM), for inactives: top-dose activity, negative = inhibition, most hits filed as inhibitors | 230,000 compounds, 0.66% hits; further: on the % scale 0 is the no-effect control and ±100 the full control effect; nearly all actives have a fitted effect of over 60% in size
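L3MBTL1 (50 nM) pre-complexed 30 min with biotinylated H3(1-15)K9me1 peptide (75 nM), then compounds added for 30 min at room temperature; AlphaScreen streptavidin donor/nickel chelate acceptor beads (10 ug/mL final) read after 30 min dark incubation.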
POLB inh – inhibitors of human DNA polymerase beta; P06746; 340,000 compounds, 1.3% hits; Potency, µM (highest dose often 114 µM), without a hit: at the top dose activity change, negative = inhibition, actives largely listed as inhibitors; Pol beta primer extension/strand displacement, fluorescence kinetic; further: on the % scale 0 is the no-effect control and ±100 the full control effect
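Kinetic readout of DNA synthesis with strand displacement by Pol beta. Compound and 10 nM enzyme sit 15 min at room temperature; 50 nM substrate starts the reaction, read immediately and at 10 min.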
Pol eta inh – inhibitors of human DNA polymerase eta | recombinant Pol eta, fluorescent DNA replication assay | Potency, µM (doses to about 114 µM), for inactives: at the highest dose activity change, negative = inhibition, hits mostly inhibitors | Q9Y253 | 390,000 compounds, 1.2% hits; further: on the % scale 0 is the no-effect control and ±100 the full control effect
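Fluorescent replication assay: 50 nM final substrate added after a 15 min room-temperature compound preincubation with 10 nM enzyme. Signal taken at 0 min and again at 10 min.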
APEX1 inh – blocks human APE1 abasic DNA cleavage. recombinant APE1, TAMRA/BHQ-2 abasic DNA cleavage fluorescence. Potency, µM (series often up to 65.8 µM), without a hit: at the top dose activity change, negative = inhibition, hits mostly inhibitors. 350,000 compounds, 0.35% hits. AID 2517;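 further: plate controls were vehicle for no effect and reference inhibitor for full effect; nearly all actives have a fitted effect of over 55% in size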
Target sequence (P27695 whole entry, looked up): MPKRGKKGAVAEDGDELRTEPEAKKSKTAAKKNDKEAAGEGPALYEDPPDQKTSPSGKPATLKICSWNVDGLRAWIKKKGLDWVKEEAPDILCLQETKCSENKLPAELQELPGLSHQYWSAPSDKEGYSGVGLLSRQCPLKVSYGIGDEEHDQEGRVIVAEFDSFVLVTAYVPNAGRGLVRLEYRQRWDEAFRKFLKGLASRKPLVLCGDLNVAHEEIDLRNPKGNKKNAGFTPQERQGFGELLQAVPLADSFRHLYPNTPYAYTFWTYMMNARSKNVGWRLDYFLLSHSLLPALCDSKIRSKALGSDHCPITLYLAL
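Enzyme (0.75 nM final) and test compound are incubated 15 min at room temperature before adding 50 nM quenched THF abasic-site duplex. Cleavage dequenches TAMRA, followed at 525/598 nm over three reads one minute apart.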
Pol iota inh – DNA polymerase iota (human) inhibition | 390,000 compounds, 1% hits | Q9UNA4 | AID 588590 | Potency, µM (titrated, usually from 115 µM), for the others: at the highest dose activity, negative = inhibition, usual class: inhibitors | Pol iota fluorescent replication assay, 10 min
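Fluorescent replication assay read twice, at 0 min and 10 min after adding 50 nM (final) substrate. Enzyme (10 nM) and compounds were first incubated 15 min at room temperature; enzyme-free buffer wells were negative controls.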
Pol kappa inh – inhibitors of human DNA polymerase kappa; 400,000 compounds, 0.53% hits; AID 588579; Potency, µM (highest dose often 107 µM), for inactives: at the top dose activity, negative = inhibition, usual class: inhibitors; purified Pol kappa, fluorescent DNA synthesis assay, 10 min; further: on the % scale 0 is the no-effect control and ±100 the full control effect
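Kinetic fluorescence readout at 0 and 10 min followed reaction start with substrate at 50 nM final. Beforehand, enzyme (10 nM Pol kappa) stood 15 min with compound at room temperature; buffer-only wells were negative controls.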
* marks the source's active call; other numbers are inactive results; ? = inconclusive; nt = no result shown; [ ] = dose if it differs, or a comment. Shown are actives, neighbours in structure and some others; about 2.5% of the full set was active somewhere. The call rests on the fitted dose curve; in most records, active means well fitted curve in the direction sought with a large enough effect; inconclusive means small, poorly fitted or top-dose-only effect, or another doubt; inactive means no such curve, though single readings can be large; an effect the other way counts as inactive or inconclusive. Potency means the concentration at half of the fitted maximal effect.

SMILES	L3MBTL1 inh	POLB inh	Pol eta inh	APEX1 inh	Pol iota inh	Pol kappa inh
N#CCC(C(=O)c1cccnc1)c1ccccc1 (configuration not stated)	nt	nt	-6.4%	nt	nt	nt
CC(=O)c1ccc(NC(=S)N2CCN(c3ccccn3)CC2)cc1	nt	17.5%	89.1µM*	0.5%	21.8%	-0.9%
CC(/C=C/C1(O)C(C)CC(O)CC1(C)C)OC1OC(CO)C(O)C(O)C1O (configuration not stated)	nt	25.1µM*	35.5µM*	?	?	56.2µM*
COc1c(-c2coc3cc4c(cc3c2=O)CC(OC(C)=O)C(C)(C)O4)ccc2c1C=CC(C)(C)O2 (configuration not stated)	nt	nt	nt	22.4µM*	nt	-16.7%[60.1 µM]
CCOC(=O)C1=C(SCC)c2cc3c(n2C1=O)CCCC3	25.1µM*	-16.6%	?	?	?	-18.2%
CCOC(=O)Cc1nnc(NC(=O)c2ncn[nH]2)s1	nt	-0.3%	0.7%	1.7%	7.08µM*	4.3%
COc1cc2c(cc1OC)CN(C(=O)/C=C/c1cccs1)CC2	-1.4%	-0.2%	9.6%	2.3%	58.3%	-10.1%
COc1ccc2c(c1)oc(=O)c1c3ccccc3[nH]c21	34.8%	22.4µM*	-11.7%	5.4%	-26.2%	-25.6%
O=C(Cn1ncc2c3ccccc3n(Cc3cccc(Cl)c3)c2c1=O)N1CCCCC1	nt	?	-24.3%	nt	-7.5%	-12.9%
Cc1ccn2c(Nc3ccc4c(c3)OCCO4)c(-c3ccc(C)o3)nc2c1	nt	-15.7%	-4.1%	nt	7.3%	-4.0%
COC(=O)CCC(=O)OC1(C)C(=O)C=C2C=C(c3ccsc3)OC=C2C1=O (configuration not stated)	nt	nt	5.01µM*	-3.3%	14.1µM*	20µM*
CCOc1cc2c(C#N)c(N3CCOCC3)nc(N)c2c(N)n1	-6.2%	81.9%	-1.9%	-1.3%	-3.5%	-4.7%
COc1ccc(N2CCc3c(C)nc4c(OC)cc(OC)cc4c32)cc1	-2.9%	39.8µM*	-2.6%	-5.4%	24.6%	-2.4%
Cc1ccc(C)c(Nc2nc3c(S(=O)(=O)c4ccc(C(C)C)cc4)nnn3c3ccsc23)c1	nt	1.0%	-18.7%	nt	-23.7%	-14.1%
Nc1[nH]n2c(=O)cc(-c3ccccc3)nc2c1N=Nc1ccccc1	4.6%	-0.6%	-17.6%	1.7%	-10.4%	-12.2%
O=C1c2ccccc2C(=O)c2c(NCCCN(CCO)CCO)cccc21	?	44.7µM*	?	?	?	-18.4%
CCC(=O)OCC(=O)[C@@]1(OC(=O)CC)[C@H](C)C[C@H]2[C@@H]3CCC4=CC(=O)C=C[C@]4(C)[C@@]3(F)[C@@H](O)C[C@@]21C	nt	nt	nt	-8.5%	nt	nt
CCCCCCCNC1=CC(=O)CC(c2ccco2)C1 (configuration not stated)	?	11.2µM*	-24.3%	?	?	-24.9%
CN1C(=O)C(N=Nc2ccc([N+](=O)[O-])cc2)SC1=S (configuration not stated)	nt	nt	-9.0%	nt	?	-12.3%
O=S(=O)(Nc1ccccc1)c1cccc2nsnc12	-29.7%	5.2%	?	7.52µM*	56.2µM*	?
COc1cccc(NC(=O)COc2ccccc2C(=O)Nc2ccccc2)c1	nt	nt	nt	nt	-21.5%	-1.4%
COc1ccc([N+](=O)[O-])cc1C(=O)Nc1ccc(Cc2ccncc2)cc1	-4.6%	11.2µM*	3.8%	2.1%	7.7%	-10.6%
CCOC(=O)C1=C(C)N=c2s/c(=C\c3ccc(OCC(=O)O)cc3)c(=O)n2C1c1ccccc1OC (configuration not stated)	nt	12.5%	39.8µM*	?	16.6%	-6.1%
COC(=O)c1ccc(C(NC(=O)OCc2ccccc2)/C(=C/[C@@H](C)C(=O)NCc2ccncc2)c2cccnc2)cc1 (some centres not stated)	nt	nt	nt	-0.7%	nt	nt
CC1(C)CC(=O)C2=C(C1)c1c(ccc3ccccc13)NC2c1ccc(OCC(=O)O)cc1 (configuration not stated)	-16.7%	44.7µM*	-14.7%	-19.5%	-4.7%	?
O=C1NC2c3c(I)sc(I)c3C(=O)C2O1 (configuration not stated)	nt	nt	4.1%	nt	-4.0%	-25.4%
Cc1csc(NC(=O)CSc2nc3[nH]c(=O)cc(O)c3s2)n1	nt	nt	28.2µM*	nt	7.9%	-13.7%
O=C(O)c1ccc(COc2ccccc2/C=C2\NC(=O)N(Cc3ccc(F)cc3)C2=O)cc1	-1.2%	?	?	-0.9%	?	-21.4%

Source: PubChem BioAssay
